5 compounds from ChEMBL document CHEMBL1961873, “Compounds: GSK PKIS; Assays: Nanosyn kinase panel” (2012) can be followed below.

A word on the inhibition: it is the relative decrease from the control value, in per cent.

The target in test [1] is T1, Tyrosine-protein kinase ITK/TSK (Homo sapiens) (UniProt Q08881).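 Further: values are mean percent inhibition of ITK from the GSK PKIS screen.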
T1 sequence (whole entry): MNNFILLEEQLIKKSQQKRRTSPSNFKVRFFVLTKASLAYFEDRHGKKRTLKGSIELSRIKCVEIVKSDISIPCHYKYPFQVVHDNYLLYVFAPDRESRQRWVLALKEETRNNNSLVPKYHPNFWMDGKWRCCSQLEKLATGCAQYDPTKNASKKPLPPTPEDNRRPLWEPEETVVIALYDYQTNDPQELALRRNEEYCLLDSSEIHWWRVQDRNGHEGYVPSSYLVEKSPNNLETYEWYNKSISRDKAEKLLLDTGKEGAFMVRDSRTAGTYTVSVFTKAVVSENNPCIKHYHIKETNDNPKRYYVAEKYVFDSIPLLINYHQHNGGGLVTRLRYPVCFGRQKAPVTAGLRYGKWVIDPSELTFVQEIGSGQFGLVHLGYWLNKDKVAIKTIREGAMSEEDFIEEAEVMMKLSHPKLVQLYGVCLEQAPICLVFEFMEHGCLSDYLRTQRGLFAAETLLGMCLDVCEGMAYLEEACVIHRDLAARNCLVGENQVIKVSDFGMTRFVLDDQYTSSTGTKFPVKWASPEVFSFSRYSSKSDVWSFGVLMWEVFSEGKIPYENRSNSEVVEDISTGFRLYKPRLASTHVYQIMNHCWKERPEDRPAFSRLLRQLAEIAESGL
The following applies: at 1 µM.

Test [2] addresses Tyrosine-protein kinase JAK1 (Homo sapiens) (UniProt P23458). The following applies: at 0.1 µM.
For test [3] the target is unchanged. The following applies: at 1 µM.
For test [4], the target named is Tyrosine-protein kinase JAK2 (Homo sapiens) (UniProt O60674). The following applies: at 0.1 µM.
Test [5] shares this target. The following applies: at 1 µM.
Test [6] deals with T2, Tyrosine-protein kinase JAK3 (Homo sapiens) (UniProt P52333).
T2 sequence (whole entry): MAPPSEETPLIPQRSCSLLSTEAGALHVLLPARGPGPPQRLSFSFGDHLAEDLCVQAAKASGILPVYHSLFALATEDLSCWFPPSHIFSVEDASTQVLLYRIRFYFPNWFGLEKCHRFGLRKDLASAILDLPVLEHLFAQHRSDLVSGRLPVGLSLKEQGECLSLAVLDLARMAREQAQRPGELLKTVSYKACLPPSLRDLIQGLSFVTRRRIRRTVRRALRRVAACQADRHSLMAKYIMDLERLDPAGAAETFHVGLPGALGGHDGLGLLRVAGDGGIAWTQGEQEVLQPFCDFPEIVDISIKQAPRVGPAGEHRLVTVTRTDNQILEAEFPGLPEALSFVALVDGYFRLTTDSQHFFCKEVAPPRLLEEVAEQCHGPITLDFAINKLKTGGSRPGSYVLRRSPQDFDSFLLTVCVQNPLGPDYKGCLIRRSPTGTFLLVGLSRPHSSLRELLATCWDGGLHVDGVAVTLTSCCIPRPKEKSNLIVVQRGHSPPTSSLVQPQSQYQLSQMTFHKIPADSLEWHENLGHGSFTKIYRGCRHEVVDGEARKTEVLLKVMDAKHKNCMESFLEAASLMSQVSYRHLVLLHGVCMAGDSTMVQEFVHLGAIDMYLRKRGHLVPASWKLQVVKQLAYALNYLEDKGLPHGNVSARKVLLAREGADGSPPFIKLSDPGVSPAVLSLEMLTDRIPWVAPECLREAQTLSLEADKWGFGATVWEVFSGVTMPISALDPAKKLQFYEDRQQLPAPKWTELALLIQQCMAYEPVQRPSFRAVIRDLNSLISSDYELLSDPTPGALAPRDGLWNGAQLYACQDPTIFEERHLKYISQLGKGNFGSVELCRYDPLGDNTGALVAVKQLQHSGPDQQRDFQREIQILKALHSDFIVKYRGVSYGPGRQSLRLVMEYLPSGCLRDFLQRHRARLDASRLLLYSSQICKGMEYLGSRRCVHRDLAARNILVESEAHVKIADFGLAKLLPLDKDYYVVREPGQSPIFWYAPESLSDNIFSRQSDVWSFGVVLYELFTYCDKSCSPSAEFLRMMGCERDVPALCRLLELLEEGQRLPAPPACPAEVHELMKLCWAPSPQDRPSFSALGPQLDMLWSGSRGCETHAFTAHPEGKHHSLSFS
The following applies: at 0.1 µM.

In test [7] the target is T2, Tyrosine-protein kinase JAK3 (Homo sapiens). The following applies: at 1 µM.
Test [8] addresses Vascular endothelial growth factor receptor 2 (Homo sapiens) (UniProt P35968). The following applies: at 0.1 µM.
For test [9] the target is unchanged. The following applies: at 1 µM.
Test [10] has as its target Mast/stem cell growth factor receptor Kit (Homo sapiens) (UniProt P10721). The following applies: at 0.1 µM.
Test [11] has the same target. The following applies: at 1 µM.
Test [12] deals with Mast/stem cell growth factor receptor Kit (Homo sapiens), P10721 [D816V]. The following applies: at 0.1 µM.
For test [13] the test system is unchanged. The following applies: at 1 µM.
In test [14] the test system is Mast/stem cell growth factor receptor Kit (Homo sapiens), P10721 [T670I]. The following applies: at 0.1 µM.
Test [15] has the same test system. The following applies: at 1 µM.
The subject of test [16] is Mast/stem cell growth factor receptor Kit (Homo sapiens), P10721 [V560G]. The following applies: at 0.1 µM.
Test [17] shares this test system. The following applies: at 1 µM.
Test [18] concerns the target Tyrosine-protein kinase Lck (Homo sapiens) (UniProt P06239). The following applies: at 0.1 µM.
For test [19] the target is unchanged. The following applies: at 1 µM.
The target in test [20] is Leukocyte tyrosine kinase receptor (Homo sapiens) (UniProt P29376). The following applies: at 0.1 µM.
Sequence of Leukocyte tyrosine kinase receptor (Homo sapiens) (P29376 whole entry): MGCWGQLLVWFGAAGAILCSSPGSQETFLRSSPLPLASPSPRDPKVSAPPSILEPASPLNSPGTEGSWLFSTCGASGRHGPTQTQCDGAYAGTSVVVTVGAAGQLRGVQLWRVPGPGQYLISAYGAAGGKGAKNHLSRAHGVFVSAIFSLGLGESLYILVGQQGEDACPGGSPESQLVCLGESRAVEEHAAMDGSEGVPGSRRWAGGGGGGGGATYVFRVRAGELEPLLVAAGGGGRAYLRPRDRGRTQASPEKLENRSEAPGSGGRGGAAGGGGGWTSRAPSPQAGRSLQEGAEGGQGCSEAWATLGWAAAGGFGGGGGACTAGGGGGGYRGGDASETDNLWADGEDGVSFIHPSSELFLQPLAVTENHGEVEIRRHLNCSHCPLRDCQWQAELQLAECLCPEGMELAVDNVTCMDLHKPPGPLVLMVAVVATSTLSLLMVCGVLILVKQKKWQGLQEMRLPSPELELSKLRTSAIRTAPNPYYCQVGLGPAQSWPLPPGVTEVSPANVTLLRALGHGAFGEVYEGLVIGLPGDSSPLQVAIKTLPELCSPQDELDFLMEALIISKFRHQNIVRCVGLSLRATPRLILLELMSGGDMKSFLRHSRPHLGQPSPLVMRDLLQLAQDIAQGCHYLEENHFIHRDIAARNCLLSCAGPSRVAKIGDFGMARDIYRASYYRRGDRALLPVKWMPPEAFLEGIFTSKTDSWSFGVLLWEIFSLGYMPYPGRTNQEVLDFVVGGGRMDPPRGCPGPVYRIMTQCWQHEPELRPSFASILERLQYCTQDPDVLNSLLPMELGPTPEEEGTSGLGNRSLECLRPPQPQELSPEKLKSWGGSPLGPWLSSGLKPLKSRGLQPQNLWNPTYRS

Sequence of Mast/stem cell growth factor receptor Kit (Homo sapiens), P10721 [V560G] (P10721 whole entry V560G): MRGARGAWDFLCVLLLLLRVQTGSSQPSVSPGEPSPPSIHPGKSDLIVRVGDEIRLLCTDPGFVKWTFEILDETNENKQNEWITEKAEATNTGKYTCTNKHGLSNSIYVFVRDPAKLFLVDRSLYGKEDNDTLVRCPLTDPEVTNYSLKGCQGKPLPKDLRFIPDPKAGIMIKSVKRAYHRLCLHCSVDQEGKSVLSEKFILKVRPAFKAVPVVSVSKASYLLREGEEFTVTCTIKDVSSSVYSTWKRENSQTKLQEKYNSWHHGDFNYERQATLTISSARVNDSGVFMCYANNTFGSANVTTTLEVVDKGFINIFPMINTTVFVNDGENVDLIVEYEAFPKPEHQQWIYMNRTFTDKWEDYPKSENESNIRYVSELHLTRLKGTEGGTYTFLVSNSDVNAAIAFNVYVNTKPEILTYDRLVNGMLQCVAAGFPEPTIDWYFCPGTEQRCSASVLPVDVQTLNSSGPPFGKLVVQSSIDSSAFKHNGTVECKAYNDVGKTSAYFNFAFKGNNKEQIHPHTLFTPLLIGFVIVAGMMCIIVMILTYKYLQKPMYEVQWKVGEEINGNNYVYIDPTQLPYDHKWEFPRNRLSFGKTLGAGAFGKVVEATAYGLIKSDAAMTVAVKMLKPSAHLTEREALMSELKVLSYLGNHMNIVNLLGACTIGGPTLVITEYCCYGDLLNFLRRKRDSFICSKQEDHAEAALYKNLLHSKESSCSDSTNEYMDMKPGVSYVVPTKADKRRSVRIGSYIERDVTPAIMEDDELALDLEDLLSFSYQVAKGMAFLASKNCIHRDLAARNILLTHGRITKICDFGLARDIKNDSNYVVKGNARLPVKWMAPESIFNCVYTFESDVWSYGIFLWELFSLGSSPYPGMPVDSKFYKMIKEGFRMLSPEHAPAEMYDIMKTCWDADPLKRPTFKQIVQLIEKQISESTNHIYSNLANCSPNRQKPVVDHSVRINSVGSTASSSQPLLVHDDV
Sequence of Mast/stem cell growth factor receptor Kit (Homo sapiens), P10721 [T670I] (P10721 whole entry T670I): as the sequence (P10721 whole entry V560G) above, with G560V, T670I counted along it
Sequence of Vascular endothelial growth factor receptor 2 (Homo sapiens) (P35968 whole entry): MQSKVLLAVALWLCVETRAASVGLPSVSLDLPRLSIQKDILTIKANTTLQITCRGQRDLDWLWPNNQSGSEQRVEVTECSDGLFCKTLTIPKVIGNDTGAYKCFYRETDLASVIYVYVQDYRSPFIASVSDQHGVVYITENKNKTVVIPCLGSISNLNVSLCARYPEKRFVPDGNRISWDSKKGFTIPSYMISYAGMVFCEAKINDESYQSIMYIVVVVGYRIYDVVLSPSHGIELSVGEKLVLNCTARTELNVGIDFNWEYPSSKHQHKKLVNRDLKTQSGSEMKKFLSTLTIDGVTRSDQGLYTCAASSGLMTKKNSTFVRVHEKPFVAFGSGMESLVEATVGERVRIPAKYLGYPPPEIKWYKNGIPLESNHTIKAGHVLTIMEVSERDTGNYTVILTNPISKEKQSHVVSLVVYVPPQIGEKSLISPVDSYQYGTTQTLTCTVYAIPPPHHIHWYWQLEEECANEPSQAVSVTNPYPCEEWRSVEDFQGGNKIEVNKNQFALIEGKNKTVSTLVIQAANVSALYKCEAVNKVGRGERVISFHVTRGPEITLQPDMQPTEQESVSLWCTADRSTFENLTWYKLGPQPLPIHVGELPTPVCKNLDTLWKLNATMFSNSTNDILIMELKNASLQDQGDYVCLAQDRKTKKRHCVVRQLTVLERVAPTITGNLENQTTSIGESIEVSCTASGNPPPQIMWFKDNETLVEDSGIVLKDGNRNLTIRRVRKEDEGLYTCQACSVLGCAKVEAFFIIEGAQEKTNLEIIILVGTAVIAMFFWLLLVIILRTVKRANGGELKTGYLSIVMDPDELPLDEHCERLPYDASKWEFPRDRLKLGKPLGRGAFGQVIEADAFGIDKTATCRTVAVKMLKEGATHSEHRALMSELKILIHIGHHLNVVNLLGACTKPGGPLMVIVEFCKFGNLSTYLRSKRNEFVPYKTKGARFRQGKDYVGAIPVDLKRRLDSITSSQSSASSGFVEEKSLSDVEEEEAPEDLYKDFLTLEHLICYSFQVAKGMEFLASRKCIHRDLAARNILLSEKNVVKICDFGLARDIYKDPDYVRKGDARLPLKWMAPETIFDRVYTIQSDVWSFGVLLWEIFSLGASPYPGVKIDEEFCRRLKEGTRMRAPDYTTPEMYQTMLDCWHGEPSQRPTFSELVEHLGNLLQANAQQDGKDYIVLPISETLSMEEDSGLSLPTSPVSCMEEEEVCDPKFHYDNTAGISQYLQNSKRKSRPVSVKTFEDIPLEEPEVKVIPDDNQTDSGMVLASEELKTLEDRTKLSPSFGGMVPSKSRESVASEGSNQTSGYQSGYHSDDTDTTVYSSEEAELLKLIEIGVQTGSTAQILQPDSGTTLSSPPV
Sequence of Mast/stem cell growth factor receptor Kit (Homo sapiens) (P10721 whole entry): as the sequence (P10721 whole entry V560G) above, with G560V counted along it
Sequence of Tyrosine-protein kinase JAK1 (Homo sapiens) (P23458 whole entry): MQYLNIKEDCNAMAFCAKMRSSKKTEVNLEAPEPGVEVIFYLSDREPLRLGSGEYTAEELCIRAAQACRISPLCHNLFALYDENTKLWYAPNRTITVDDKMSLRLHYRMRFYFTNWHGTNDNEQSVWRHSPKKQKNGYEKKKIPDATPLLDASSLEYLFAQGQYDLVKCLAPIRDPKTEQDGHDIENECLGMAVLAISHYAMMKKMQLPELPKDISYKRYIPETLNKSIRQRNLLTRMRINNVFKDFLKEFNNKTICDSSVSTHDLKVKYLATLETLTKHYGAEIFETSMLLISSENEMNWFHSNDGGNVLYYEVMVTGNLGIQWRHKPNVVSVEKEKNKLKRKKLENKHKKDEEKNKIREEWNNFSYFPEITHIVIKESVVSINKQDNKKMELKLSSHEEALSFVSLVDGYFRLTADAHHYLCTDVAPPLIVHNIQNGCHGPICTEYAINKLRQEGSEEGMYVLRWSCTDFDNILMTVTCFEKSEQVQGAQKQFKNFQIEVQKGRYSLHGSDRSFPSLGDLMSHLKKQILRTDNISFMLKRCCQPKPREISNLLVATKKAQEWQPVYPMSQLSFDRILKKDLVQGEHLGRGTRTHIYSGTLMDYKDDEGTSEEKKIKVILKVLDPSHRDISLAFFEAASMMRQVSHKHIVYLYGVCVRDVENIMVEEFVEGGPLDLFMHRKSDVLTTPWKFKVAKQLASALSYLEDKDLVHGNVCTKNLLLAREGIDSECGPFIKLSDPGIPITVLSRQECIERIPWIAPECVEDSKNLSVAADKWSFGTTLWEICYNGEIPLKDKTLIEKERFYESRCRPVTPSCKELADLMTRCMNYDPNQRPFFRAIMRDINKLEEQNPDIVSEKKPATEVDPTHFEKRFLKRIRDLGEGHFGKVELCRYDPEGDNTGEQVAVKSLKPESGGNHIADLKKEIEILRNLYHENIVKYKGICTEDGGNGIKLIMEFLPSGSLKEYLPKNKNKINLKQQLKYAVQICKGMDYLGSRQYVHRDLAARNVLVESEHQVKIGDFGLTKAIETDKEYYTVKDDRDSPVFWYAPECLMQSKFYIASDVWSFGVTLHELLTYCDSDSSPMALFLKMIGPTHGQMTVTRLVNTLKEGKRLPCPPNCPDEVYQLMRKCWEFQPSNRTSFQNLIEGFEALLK
Sequence of Tyrosine-protein kinase Lck (Homo sapiens) (P06239 2-509 limits assumed): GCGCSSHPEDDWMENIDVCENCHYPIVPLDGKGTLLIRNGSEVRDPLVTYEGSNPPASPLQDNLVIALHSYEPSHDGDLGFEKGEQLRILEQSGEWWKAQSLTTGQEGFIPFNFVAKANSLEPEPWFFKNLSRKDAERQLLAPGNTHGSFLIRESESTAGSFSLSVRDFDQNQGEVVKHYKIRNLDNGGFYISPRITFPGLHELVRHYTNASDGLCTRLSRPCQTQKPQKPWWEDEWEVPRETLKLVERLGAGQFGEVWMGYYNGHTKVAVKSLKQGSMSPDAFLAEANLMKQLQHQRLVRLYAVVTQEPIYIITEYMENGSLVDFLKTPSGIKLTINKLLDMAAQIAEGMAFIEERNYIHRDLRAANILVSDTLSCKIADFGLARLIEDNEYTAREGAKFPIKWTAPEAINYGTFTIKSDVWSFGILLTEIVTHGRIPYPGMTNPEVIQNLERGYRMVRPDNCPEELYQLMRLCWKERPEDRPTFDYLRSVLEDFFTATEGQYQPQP
Sequence of Mast/stem cell growth factor receptor Kit (Homo sapiens), P10721 [D816V] (P10721 whole entry D816V): as the sequence (P10721 whole entry V560G) above, with G560V, D816V counted along it

Consider `CCCN1CCC=C(c2ccc(Nc3nc(Nc4ccccc4C(N)=O)c4cc[nH]c4n3)c(C)c2)C1`, for which the inhibition is 7.61% in [1]; 2.14% in test [2]; 3.46% in [3]; 2.19% in test [4]; 2.74% in test [5]; -1.04% in test [6]. The inhibition in test [7] stood at 0.49%; in test [8], 0.98%; in [9], 17.7%; in test [10], 4.24%; in test [11] it was 11.6%; in [12] it was 7.12%. For the same compound, the inhibition in test [13] was 3.39%; in [14], 4.53%; in test [15] it was 0.85%; in [16] it was -4.87%; in [17] it was -3.21%; in test [18] it was 4.63%. The inhibition in test [19] stood at 7.36%; in [20], 79.4%.
With `CCn1c(-c2nonc2N)nc2c(N3CCCC3)nccc21`, the inhibition in test [1] is -0.14%; in [3], -2.79%; in [4] it was -0.66%; in test [5], -1.59%; in test [6], -0.2%; in test [7], 2.23%. In addition, the inhibition in test [8] was 1.32%; in test [9] it was 6.67%; in test [10] it was -1.56%; in test [11] it was 1.81%; in test [12], -1.12%; in test [13] it was -0.65%. In addition, the inhibition in test [14] is -1.62%; in test [15] it was -1.43%; in [16], -0.78%; in [17] it was 1.06%; in test [18], -2.27%; in test [19], -0.36%. Also, the inhibition in [20] turned out to be 0.51%.
For `NS(=O)(=O)c1cccc(-c2ccc3c(NC(=O)C4CC4)n[nH]c3c2)c1`, the inhibition was 0.22% in test [1]; -4.88% in test [3]; -0.14% in test [4]; -1.18% in [5]; -0.5% in test [6]; 1.58% in test [7]. Moreover, the inhibition in [8] is 0.44%; in test [9], 6.32%; in test [10], -1.56%; in test [11], 0.12%; in test [12], 1.16%; in test [13] it was 3.53%. Besides, the inhibition in test [14] is -3.61%; in test [15], -1.9%; in test [16] it was 1.03%; in [17] it was 4.07%; in test [18], -1.55%; in test [19] it was 3.43%. For the same compound, in [20], the inhibition amounted to 0.03%.
For the compound `CCn1c(-c2nonc2N)nc2cncc(C(=O)N3CCNCC3)c21`, the inhibition in test [1] was 2.09%; in test [2], 4.28%; in test [3], 4.72%; in test [4] it was 4.03%; in test [5], 2.86%; in test [6], -0.41%. Moreover, the inhibition in test [7] was -0.7%; in test [8], 3.99%; in test [9], 9.13%; in test [10], 7.95%; in [11], 7.52%; in [12], 4.16%. The inhibition in [13] is 4.92%; in [14] it was 2.72%; in [15] it was 3.08%; in [16] it was -3.45%; in test [17], -0.74%; in test [18] it was 3.56%. Also, the inhibition in [19] was 5.67%; in test [20] it was 5.18%.
For `COc1ccc2cc(-c3c(-c4ccncc4)nc(-c4ccc([S+](C)[O-])cc4)n3C)ccc2c1` (stereo not drawn), the inhibition in test [1] was 3.22%; in [2] it was 1.65%; in [3] it was -2.81%; in test [4] it was 0.86%; in test [5] it was 2.23%; in test [6], -0.93%. For the same compound, the inhibition is 0.05% in test [7]; 4.56% in test [8]; 17.8% in test [9]; 1.88% in [10]; -0.76% in test [11]; 1.61% in test [12]. Further, the inhibition in test [13] was 4.68%; in [14], -0.37%; in test [15], -0.98%; in test [16], 2.62%; in test [17], 0.15%; in test [18] it was 2.55%. Moreover, the results for the inhibition in test [19] and in test [20] were 6.96% and 2.55%, respectively.
